PubChem BioAssay (Tox21)
Results filed as inconclusive are left out. The source made the active and inactive calls. Unless noted, the call rests on the fitted dose curve; in most records, active means well fitted curve in the direction sought with a large enough effect in the repeat runs; inconclusive means weak or mixed curves; inactive means no such curve, though single readings can be large; an effect the other way counts as inactive or inconclusive.

Columns and labels:
[1] = molecular target: Aryl hydrocarbon receptor (Homo sapiens) (UniProt P35869); assay: qHTS assay to identify small molecule that activate the aryl hydrocarbon receptor (AhR) signaling pathway (AID 743085); conditions: HepG2 AhR-luc (HG2L7.5c1), luciferase, 24 h; series mostly up to 70.3 µM;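 further: HG2L7.5c1 human HepG2 liver cells with stably integrated DRE-driven firefly reporter; nearly all actives have a fitted effect of over 15% in size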
Aryl hydrocarbon receptor (Homo sapiens), sequence (P35869 whole entry, looked up): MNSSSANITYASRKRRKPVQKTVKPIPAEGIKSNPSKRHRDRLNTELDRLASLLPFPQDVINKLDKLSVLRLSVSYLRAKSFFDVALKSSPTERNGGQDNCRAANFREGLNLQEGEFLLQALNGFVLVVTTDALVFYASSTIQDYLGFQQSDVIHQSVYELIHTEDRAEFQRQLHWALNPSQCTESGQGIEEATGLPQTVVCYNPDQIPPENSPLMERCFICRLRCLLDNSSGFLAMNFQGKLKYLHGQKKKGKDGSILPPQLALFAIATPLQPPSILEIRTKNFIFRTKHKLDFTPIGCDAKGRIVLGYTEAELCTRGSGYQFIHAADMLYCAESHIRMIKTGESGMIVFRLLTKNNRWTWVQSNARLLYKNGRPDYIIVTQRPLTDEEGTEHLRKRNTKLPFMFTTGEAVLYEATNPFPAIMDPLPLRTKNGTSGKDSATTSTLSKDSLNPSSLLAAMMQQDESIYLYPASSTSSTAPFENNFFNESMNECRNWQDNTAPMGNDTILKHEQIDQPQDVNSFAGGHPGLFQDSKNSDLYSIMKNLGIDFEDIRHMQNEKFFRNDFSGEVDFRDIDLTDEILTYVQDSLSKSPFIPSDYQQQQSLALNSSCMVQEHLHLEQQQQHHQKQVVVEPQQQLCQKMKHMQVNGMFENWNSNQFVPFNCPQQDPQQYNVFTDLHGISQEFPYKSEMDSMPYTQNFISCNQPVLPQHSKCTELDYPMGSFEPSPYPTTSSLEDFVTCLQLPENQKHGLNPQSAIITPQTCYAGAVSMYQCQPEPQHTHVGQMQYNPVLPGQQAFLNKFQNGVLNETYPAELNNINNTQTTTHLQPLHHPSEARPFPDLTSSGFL
Method in brief: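 24 h compound exposure, 37C, HepG2-derived HG2L7.5c1 cells with DRE-responsive luciferase. Readouts: fluorescence viability, then luminescence at room temperature after 30 min.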

[2] = molecular target: Peroxisome proliferator-activated receptor gamma (Homo sapiens) (UniProt P37231); assay: qHTS assay to identify small molecule agonists of the peroxisome proliferator-activated receptor gamma (PPARg) signaling pathway (AID 743094; active means well fitted activation curve with a large enough effect in the signal ratio in the repeat runs, not every such curve was filed as active; the % refers to the signal ratio); conditions: HEK293H PPARg-UAS-bla, beta-lactamase FRET ratio, 17 h; series mostly up to 57 µM
Peroxisome proliferator-activated receptor gamma (Homo sapiens), sequence (P37231 whole entry, looked up): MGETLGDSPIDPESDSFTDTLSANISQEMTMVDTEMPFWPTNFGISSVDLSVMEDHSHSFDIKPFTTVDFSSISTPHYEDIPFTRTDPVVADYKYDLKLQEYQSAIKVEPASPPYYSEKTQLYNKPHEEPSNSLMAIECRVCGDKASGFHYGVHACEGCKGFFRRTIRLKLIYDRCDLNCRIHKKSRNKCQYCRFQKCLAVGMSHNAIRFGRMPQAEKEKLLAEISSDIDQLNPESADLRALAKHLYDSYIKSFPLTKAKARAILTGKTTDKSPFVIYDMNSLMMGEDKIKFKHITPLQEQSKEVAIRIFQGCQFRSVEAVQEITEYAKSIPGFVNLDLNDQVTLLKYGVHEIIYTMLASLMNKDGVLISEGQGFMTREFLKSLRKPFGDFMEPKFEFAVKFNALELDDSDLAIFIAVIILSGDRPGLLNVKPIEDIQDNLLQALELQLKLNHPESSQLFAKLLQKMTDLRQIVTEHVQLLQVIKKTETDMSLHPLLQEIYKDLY
Method in brief: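 Stably transfected HEK293H cells (GeneBLAzer PPARg UAS-bla) were incubated with test substances for 17 h at 37C after a 5 h pre-incubation; beta-lactamase activity was then detected by FRET substrate fluorescence.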

[3] = qHTS assay for small molecule agonists of the antioxidant response element (ARE) signaling pathway - cell viability counter screen (AID 743203; calls by dose curve; further: nearly all actives have a fitted effect of over 55% in size; further: potency means the concentration at half of the fitted maximal effect); conditions: ARE-bla HepG2 viability, CellTiter-Glo luminescence, 16 h; series mostly up to 73.3 µM
Method in brief: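 Cells (ARE-bla HepG2, 2,000/well) receive DMSO-dissolved compounds after a 5 hrs rest. Plates incubate 16 hrs at 37C/5% CO2. CellTiter-Glo luminescence is then recorded after 30 min at room temperature.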

[4] = molecular target: Peroxisome proliferator-activated receptor delta (Homo sapiens) (UniProt Q03181); assay: qHTS assay to identify small molecule agonists of the peroxisome proliferator-activated receptor delta (PPARd) signaling pathway (AID 743212; calls by dose curve; further: potency means the concentration at half of the fitted maximal effect); conditions: HEK293H PPARd-UAS-bla, beta-lactamase FRET ratio, 17 h; series mostly up to 62.6 µM
Peroxisome proliferator-activated receptor delta (Homo sapiens), sequence (Q03181 whole entry, looked up): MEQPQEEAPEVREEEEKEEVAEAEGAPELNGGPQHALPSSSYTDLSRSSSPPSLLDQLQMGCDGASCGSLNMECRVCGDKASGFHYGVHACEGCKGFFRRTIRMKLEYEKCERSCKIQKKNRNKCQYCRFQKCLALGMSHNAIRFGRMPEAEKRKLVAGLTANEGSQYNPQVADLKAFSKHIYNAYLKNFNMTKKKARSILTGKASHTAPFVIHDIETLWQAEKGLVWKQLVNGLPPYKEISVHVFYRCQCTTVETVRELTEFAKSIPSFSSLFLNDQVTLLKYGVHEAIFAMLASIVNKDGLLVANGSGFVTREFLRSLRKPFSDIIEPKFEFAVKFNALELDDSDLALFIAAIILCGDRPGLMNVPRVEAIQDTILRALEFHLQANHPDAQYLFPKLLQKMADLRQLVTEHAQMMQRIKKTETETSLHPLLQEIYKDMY
Method in brief: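 HEK293H PPARd-bla cells; 5 h preincubation 37 C/5% CO2; compound (DMSO) 37 C; LiveBLAzer B/G FRET substrate 2 h RT; fluorescence intensity.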

[5] = molecular target: Peroxisome proliferator-activated receptor delta (Homo sapiens) (UniProt Q03181); assay: qHTS assay to identify small molecule antagonists of the peroxisome proliferator-activated receptor delta (PPARd) signaling pathway (AID 743215; active means well fitted inhibition curve with a large enough effect in the signal ratio in the repeat runs, not every such curve was filed as active; the % refers to the signal ratio;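 further: cells stimulated with agonist L165041 at 300 nM final during compound exposure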; further: potency means the concentration at half of the fitted maximal effect); conditions: HEK293H PPARd-UAS-bla, beta-lactamase FRET ratio, antagonist, 17 h; series mostly up to 62 µM
Method in brief: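 Antagonist-mode beta-lactamase reporter screen: HEK293H cells with UAS-bla under PPARd control, stimulated by 300 nM L165041 (final) alongside test compound for 17 h at 37 C, then FRET fluorescence after 2 h substrate incubation.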

[6] = molecular target: Bile acid receptor (Homo sapiens) (UniProt Q96RI1); assay: qHTS assay to identify small molecule antagonists of the farnesoid-X-receptor (FXR) signaling pathway (AID 743217; active means well fitted inhibition curve with a large enough effect in the signal ratio in the repeat runs, not every such curve was filed as active; the % refers to the signal ratio; further: potency means the concentration at half of the fitted maximal effect); conditions: HEK293T FXR-UAS-bla, beta-lactamase ratio, CDCA-stimulated, 16 h; series mostly up to 62.6 µM
Bile acid receptor (Homo sapiens), sequence (Q96RI1 whole entry, looked up): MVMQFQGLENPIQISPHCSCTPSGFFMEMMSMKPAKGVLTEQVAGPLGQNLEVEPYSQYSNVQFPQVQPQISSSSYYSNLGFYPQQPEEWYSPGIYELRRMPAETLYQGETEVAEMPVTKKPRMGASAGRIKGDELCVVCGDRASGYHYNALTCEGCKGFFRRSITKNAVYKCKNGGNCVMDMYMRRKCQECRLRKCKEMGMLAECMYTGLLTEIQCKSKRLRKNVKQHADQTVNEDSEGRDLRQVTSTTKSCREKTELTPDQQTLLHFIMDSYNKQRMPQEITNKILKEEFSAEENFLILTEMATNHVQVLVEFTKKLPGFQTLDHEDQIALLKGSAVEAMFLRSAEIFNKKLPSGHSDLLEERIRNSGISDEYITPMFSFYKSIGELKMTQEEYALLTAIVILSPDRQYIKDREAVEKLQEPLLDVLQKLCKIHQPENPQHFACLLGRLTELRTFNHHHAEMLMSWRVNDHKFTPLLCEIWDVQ
Method in brief: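 Beta-lactamase reporter under UAS control in HEK 293T cells; compound exposure 16 h at 37 °C in the presence of chenodeoxycholic acid (50 uM final); signal from B/G FRET substrate after 2 h at room temperature.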

[7] = qHTS assay to identify small molecule agonists of the farnesoid-X-receptor (FXR) signaling pathway - cell viability counter screen (AID 743218); conditions: FXR-bla HEK293T viability, CellTiter-Glo luminescence, 16 h; series mostly up to 62.6 µM; further: nearly all actives have a fitted effect of over 45% in size; further: potency means the concentration at half of the fitted maximal effect
Method in brief: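 In GeneBLAzer FXR-UAS-bla HEK 293T cells, compounds act for 16 h at 37 C. Cell viability is then scored in the reporter wells by CellTiter-Glo, 30 min at RT, luminescence.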

[8] = molecular target: Bile acid receptor (Homo sapiens) (UniProt Q96RI1); assay: qHTS assay to identify small molecule agonists of the farnesoid-X-receptor (FXR) signaling pathway (AID 743220; active means well fitted activation curve with a large enough effect in the signal ratio in the repeat runs, not every such curve was filed as active; the % refers to the signal ratio); conditions: HEK293T FXR-UAS-bla, beta-lactamase FRET ratio, 16 h; series mostly up to 62.6 µM
Method in brief: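 Beta-lactamase reporter under UAS control in GeneBLAzer FXR HEK 293T cells (5000/well) measured with LiveBLAzer FRET substrate after 2 h at room temperature. Compound exposure lasted 16 h at 37C.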

[9] = molecular target: Vitamin D3 receptor (Homo sapiens) (UniProt P11473); assay: qHTS assay to identify small molecule agonists of the vitamin D receptor (VDR) signaling pathway (AID 743222; calls by dose curve); conditions: HEK293T VDR-UAS-bla, beta-lactamase FRET ratio, 16 h; series mostly up to 63.5 µM
Vitamin D3 receptor (Homo sapiens), sequence (P11473 whole entry, looked up): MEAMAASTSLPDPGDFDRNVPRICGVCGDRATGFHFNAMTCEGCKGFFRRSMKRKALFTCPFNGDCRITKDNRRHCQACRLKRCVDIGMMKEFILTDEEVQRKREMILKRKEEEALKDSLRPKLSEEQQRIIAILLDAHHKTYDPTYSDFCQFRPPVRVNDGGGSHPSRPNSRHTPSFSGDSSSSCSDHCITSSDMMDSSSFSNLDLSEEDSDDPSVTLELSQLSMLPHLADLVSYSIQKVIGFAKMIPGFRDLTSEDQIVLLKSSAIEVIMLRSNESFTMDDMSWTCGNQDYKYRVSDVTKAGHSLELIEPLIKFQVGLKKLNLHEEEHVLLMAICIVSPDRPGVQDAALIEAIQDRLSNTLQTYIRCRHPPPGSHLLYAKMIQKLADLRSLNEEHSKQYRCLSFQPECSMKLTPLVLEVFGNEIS
Method in brief: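 Agonist activity measured in VDR-bla reporter cells. Exposure 16 h, 37C, 5% CO2; detection by B/G FRET substrate, 2 h RT.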

[10] = molecular target: Vitamin D3 receptor (Homo sapiens) (UniProt P11473); assay: qHTS assay to identify small molecule antagonists of the vitamin D receptor (VDR) signaling pathway (AID 743223; active means well fitted inhibition curve with a large enough effect in the signal ratio in the repeat runs, not every such curve was filed as active; the % refers to the signal ratio); conditions: VDR-UAS-bla HEK293T, beta-lactamase FRET ratio, 16 h; series mostly up to 61 µM
Method in brief: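 Agonist 1alpha,25-dihydroxyvitamin D3 (3 nM in well) was added with each compound to VDR-bla cells preincubated 4 h. Cells stood 16 h at 37C, then FRET substrate 2 h at room temperature; fluorescence intensity recorded.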

[11] = qHTS assay to identify small molecule agonists of the vitamin D receptor (VDR) signaling pathway - cell viability counter screen (AID 743224); conditions: VDR-bla HEK293T viability, CellTiter-Glo luminescence, 16 h; series mostly up to 62.6 µM; further: nearly all actives have a fitted effect of over 50% in size; further: potency means the concentration at half of the fitted maximal effect
Method in brief: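 VDR-bla cell line, quantitative HTS format; 16 h compound incubation (37C, 5% CO2); ATP-based CellTiter-Glo luminescence measured in the reporter assay wells.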

[12] = qHTS assay to identify small molecule antagonists of the peroxisome proliferator-activated receptor gamma (PPARg) signaling pathway - cell viability counter screen (AID 743194); conditions: PPARg-bla HEK293H viability, CellTiter-Glo luminescence, 17 h; Potency: co-treated with 50 nM rosiglitazone unless noted; series mostly up to 62.6 µM; further: nearly all actives have a fitted effect of over 55% in size; further: potency means the concentration at half of the fitted maximal effect
Method in brief: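 Viability was measured as CellTiter-Glo luminescence in GeneBLAzer PPARg UAS-bla HEK293H cells. These cells had been exposed 17 h at 37 C to compounds together with rosiglitazone at 50 nM final, with the beta-lactamase readout taken in the same wells.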

[13] = qHTS assay for small molecule activators of the heat shock response signaling pathway - cell viability counter screen (AID 743209); conditions: HSE-bla HeLa viability, CellTiter-Glo luminescence, 5 h; series mostly up to 62.6 µM; further: nearly all actives have a fitted effect of over 50% in size
Method in brief: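 Quantitative HTS format, Tox21 10K library. HeLa cells carrying an HSE-driven beta-lactamase reporter were treated 5 h at 37 C, then assessed for viability by CellTiter-Glo luminescence.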

[14] = qHTS assay to identify small molecule agonists of the peroxisome proliferator-activated receptor delta (PPARd) signaling pathway - cell viability counter screen (AID 743211); conditions: PPARd-bla HEK293H viability, CellTiter-Glo luminescence, 17 h; series mostly up to 62.6 µM; further: nearly all actives have a fitted effect of over 55% in size; further: potency means the concentration at half of the fitted maximal effect
Method in brief: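 Luminescent ATP viability assay (CellTiter-Glo, 30 min RT) in UAS-bla HEK293H cells carrying the PPAR delta reporter construct, 3000 cells/well, after a 17 h compound treatment at 37 C.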

[15] = qHTS assay to identify small molecule antagonists of the peroxisome proliferator-activated receptor delta (PPARd) signaling pathway - cell viability counter screen (AID 743213); conditions: PPARd-bla HEK293H viability, CellTiter-Glo luminescence, 17 h; series mostly up to 62 µM; further: nearly all actives have a fitted effect of over 50% in size; further: potency means the concentration at half of the fitted maximal effect
Method in brief: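 HEK293H cells with the PPARd UAS-bla reporter, co-treated 17 h at 37 C with compounds and L165041 (300 nM final), were lysed with CellTiter-Glo. Luminescence indicated viable cell content.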

[16] = qHTS assay to identify small molecule antagonists of the farnesoid-X-receptor (FXR) signaling pathway - cell viability counter screen (AID 743221; active means well fitted cell-killing curve with a large enough effect in the repeat runs, not every such curve was filed as active; further: nearly all actives have a fitted effect of over 50% in size; further: potency means the concentration at half of the fitted maximal effect); conditions: FXR-bla HEK293T viability, CellTiter-Glo luminescence, 16 h; series mostly up to 62.6 µM
Method in brief: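 In GeneBLAzer FXR-UAS-bla HEK 293T cells stimulated with 50 uM chenodeoxycholic acid (final), compounds acted for 16 h at 37 C. Viability was assessed afterwards by CellTiter-Glo luminescence.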

[17] = molecular target: Peroxisome proliferator-activated receptor gamma (Homo sapiens) (UniProt P37231); assay: qHTS assay to identify small molecule antagonists of the peroxisome proliferator-activated receptor gamma (PPARg) signaling pathway (AID 743191; calls by dose curve; further: nearly all actives have a fitted effect of over 30% in size); conditions: HEK293H PPARg-UAS-bla, beta-lactamase ratio, antagonist, 17 h; series mostly up to 62.6 µM
Method in brief: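 Beta-lactamase reporter under UAS control in HEK293H PPARg-bla cells; compound treatment 17 h at 37C. Read-out: fluorescence intensity after 1 h room-temperature incubation with LiveBLAzer B/G FRET substrate.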

[18] = qHTS assay for small molecule activators of the heat shock response signaling pathway (AID 743210; active means well fitted activation curve with a large enough effect in the signal ratio in the repeat runs, with a control signal flat, not every such curve was filed as active; the % refers to the signal ratio;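 further: HeLa cells with beta-lactamase reporter driven by heat shock elements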); conditions: HeLa HSE-bla reporter, beta-lactamase ratio, 5 h; series mostly up to 62.6 µM
Method in brief: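 HeLa HSE-bla cells, overnight plating; cpd in DMSO 5 h, 37 C; LiveBLAzer B/G FRET substrate 2.5 h RT; fluorescence intensity read.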

[19] = qHTS assay to identify small molecule that activate the aryl hydrocarbon receptor (AhR) signaling pathway - cell viability counter screen (AID 743086); conditions: HepG2-AhR-luc viability, CellTiter-Fluor, 24 h; series mostly up to 70.3 µM;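 further: HepG2 liver cells carrying the AhR DRE luciferase reporter; nearly all actives have a fitted effect of over 45% in size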
Method in brief: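 Cytotoxicity counter screen: CellTiter-Fluor signal (30 min, 37 C) in 4000 HepG2 cells/well carrying the DRE-luciferase reporter, following 24 h compound exposure at 37 C.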

[20] = qHTS assay for small molecule agonists of the antioxidant response element (ARE) signaling pathway (AID 743202; active means well fitted activation curve with a large enough effect in the signal ratio in the repeat runs, not every such curve was filed as active; the % refers to the signal ratio; further: potency means the concentration at half of the fitted maximal effect); conditions: HepG2 ARE-bla reporter, beta-lactamase FRET, 16 h; series mostly up to 73.3 µM
Method in brief: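 Quantitative high-throughput format in HepG2 cells bearing an integrated ARE-beta-lactamase reporter. Compound exposure lasted 16 h at 37 C, and fluorescence was read 2 h after adding LiveBLAzer B/G substrate at room temperature.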

Measured: Potency

CC(C)(C)c1ccc(OP(=O)(Oc2ccccc2)Oc2ccccc2)cc1
inactive: [1] | [2] | [3] | [4] | [7] | [8] | [9] | [10] | [11]
active: [5] 22 µM | [6] 24.7 µM

CC(=O)O.CC(=O)O.CC(=O)O.CC(=O)O.CC(=O)O.CC(=O)O.CC(=O)O.O.O.[Cr].[Cr].[Cr]
inactive: [1] | [12] | [3] | [13] | [14] | [15] | [7] | [16] | [11]

COc1ccc(Cc2nccc3cc(OC)c(OC)cc23)cc1OC
inactive: [2] | [17] | [12] | [3] | [18] | [4] | [15] | [7] | [16] | [11]

CSSC
not listed: [1] | [2] | [6] | [8] | [12] | [13] | [17]
inactive: all other assays above

O=C(CCCCl)c1ccc(F)cc1
inactive: [17] | [12] | [20] | [3] | [13] | [18] | [14] | [15] | [7] | [16] | [11]

CC[N+]1(CC)CCC(OC(=O)C(O)(c2ccccc2)c2ccccc2)C1 (stereo unspecified)
not listed: [1] | [2] | [4] | [5] | [12] | [17] | [19]
inactive: all other assays above

CN1C(=O)[C@@H](NC(=O)c2cc3ccccc3[nH]2)N=C(c2ccccc2)c2ccccc21
inactive: [12] | [3] | [13] | [14] | [15] | [7] | [16] | [9] | [10] | [11]

C[C@@H]1CC2=CC(=O)CC[C@@H]2[C@H]2CC[C@@]3(C)[C@@H](CC[C@]3(C)O)[C@@H]21
not listed: [1] | [2] | [4] | [5] | [11] | [19] | [20]
inactive: all other assays above

CCOP(=S)(NC(C)C)Oc1ccccc1C(=O)OC(C)C (stereo unspecified)
active: [20] 54.5 µM | [7] 21.9 µM
not listed: [1] | [2] | [3] | [5] | [6] | [9] | [16]
inactive: all other assays above

O=[N+]([O-])c1cccc2cccc([N+](=O)[O-])c12
active: [20] 9.73 µM
not listed: [1] | [2] | [5] | [15] | [17] | [18] | [19]
inactive: all other assays above

O=S(=O)(NS(=O)(=O)C(F)(F)F)C(F)(F)F
inactive: [12] | [3] | [13] | [14] | [15] | [7] | [16] | [11]

O=C(O)CCCCCCNC1c2ccccc2CCc2ccccc21
not listed: [1] | [2] | [4] | [11] | [13] | [17] | [18]
inactive: all other assays above

CC#C[C@]1(O)CC[C@H]2[C@@H]3C[C@H](C)C4=CC(=O)CC[C@]4(C)[C@H]3CC[C@@]21C
inactive: [3] | [13] | [14] | [15] | [7] | [8] | [16] | [11]
active: [20] 23.7 µM

CCCC[N+]1(C)CCCC1 (tested in a mixture with another compound)
inactive: [19] | [12] | [3] | [13] | [18] | [14] | [7] | [16] | [11]

[C-]1=CC=CC1.[Cl][Zr+2][Cl].c1cc[cH-]c1
inactive: [19] | [12] | [20] | [3] | [15] | [7] | [16] | [9] | [11]

CCN(CC)Cc1nccn1-c1ccc([N+](=O)[O-])cc1C(=O)c1ccccc1Cl
active: [20] 21.1 µM
not listed: [1] | [2] | [6] | [8] | [12] | [14] | [17]
inactive: all other assays above

CN1C2CCC(C)(C)C1CC(OC(=O)C(O)(c1cccs1)c1cccs1)C2 (stereo unspecified)
not listed: [1] | [2] | [13] | [16] | [17] | [19]
inactive: all other assays above

Cc1ccc([N+](=O)[O-])[c]2c1[O][Hg]2
active: [12] 2.98 µM | [3] 4.22 µM | [14] 1.88 µM | [4] 29.8 µM | [15] 5.96 µM | [7] 2.37 µM | [16] 1.19 µM | [11] 3.76 µM

CSC(=O)c1c(C(F)F)nc(C(F)(F)F)c(C(=O)SC)c1CC(C)C
inactive: [12] | [20] | [18] | [4] | [5] | [7] | [16]
